Screening data: PubChem BioAssay, National Center for Advancing Translational Sciences (NCATS)
In the library only some 4% were active in any assay of this set; here they are far more common.
GPR32 ag: agonists of human resolvin D1 receptor DRV1 (GPR32) | activation, % at 76.9 µM | CHO-K1 GPR32 beta-arrestin PathHunter luminescence, 90 min; zero percent set by DMSO-only wells | actives 2.5% (n = 48,000) | O75388;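 active means activation of at least 60% and not above a set upper limit, about 1 call in 100 departs from these limits; inconclusive means activation of 40% to 60%, or above that upper limit; inactive means activation under 40%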
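Cells are plated overnight, treated with compounds in DMSO for 90 minutes at 37 °C, and developed with PathHunter detection reagent for 1 hour before luminescence is read; signal reflects beta-arrestin binding to GPR32 in engineered CHO-K1 cells.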
SKOV3 invasion: inhibitors of ovarian cancer cell adhesion and invasion in omental model; AID 1963576; SKOV3ip1-GFP adhesion/invasion on 3D omental model, fluorescence; actives 0.1% (n = 46,000); Potency, µM (titrated, usually from 45.8 µM), most hits filed as inhibitors; further: nearly all actives have a fitted effect of over 65% in size
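Primary human omental fibroblast/mesothelial 3D culture pre-formed 48 h. SKOV3ip1-GFP cells added with compounds (0.36-46 umol/L), incubated 2 h RT/16 h 37 C, fixed; GFP cells quantified at 488/509 nm.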
NTMT1 inh: blocks human N-terminal methyltransferase 1 activity | Q9BV86 | NTMT1 MTase-Glo SAH luminescence, purified enzyme | Potency, µM (series often up to 114 µM), usual class: inhibitors | actives 2.5% (n = 59,000) | AID 1645870; further: nearly all actives have a fitted effect of over 65% in size
Target sequence (Q9BV86 whole entry, looked up): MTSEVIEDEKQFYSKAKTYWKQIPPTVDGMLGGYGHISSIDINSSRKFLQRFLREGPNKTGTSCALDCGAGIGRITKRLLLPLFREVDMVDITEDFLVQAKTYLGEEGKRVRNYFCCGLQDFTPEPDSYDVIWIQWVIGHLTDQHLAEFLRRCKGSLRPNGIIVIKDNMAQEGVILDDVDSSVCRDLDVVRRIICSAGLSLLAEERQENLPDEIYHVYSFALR
p53null 32C kill: p53 null cell cytotoxicity, permissive temperature | Potency, µM (top dose mostly 46.1 µM), most hits filed as cytotoxic | actives 0.62% (n = 55,000) | H1299-neo p53 null cells, ATP luminescence, 24 h, 32C; further: nearly all actives have a fitted effect of over 55% in size
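We seeded p53-null H1299-neo cells, incubated them overnight at 37C, and added compounds across a range up to 46 uM. After 24 hours at 32C, ATP reagent was applied for 20 min at room temperature and luminescence recorded.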
GALC G270D act: galactocerebrosidase G270D activity enhancement, cell-based; P54803; 145M-Twi-hGALC-G270D cells (Twitcher mouse brain line with human GALC G270D), HMU-beta-Gal fluorescence, 48 h; Potency, µM (titrated, usually from 57.5 µM), most hits filed as activators; actives 0.1% (n = 45,000); AID 1159614; further: nearly all actives have a fitted effect of over 65% in size
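Fluorogenic HMU-b-Gal hydrolysis (0.1 mM final, pH 5.2 citrate-phosphate with 1 mg/mL sodium taurocholate; carbonate stop buffer) measures mutant GALC activity after compound treatment of live 145M-Twi Twitcher brain cells stably carrying human GALC-G270D, with wild-type GALC line alongside; activation sought.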
p53null 39C kill: kills p53 null cells at the nonpermissive temperature | AID 904 | H1299 p53-null (neo) cells, 39C, ATPlite viability, 24 h | Potency, µM (doses to about 46.1 µM), usual class: cytotoxic | actives 0.97% (n = 55,000); further: nearly all actives have a fitted effect of over 50% in size
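ATP-luminescence viability readout (ATPlite, 20 min RT) after 24 hr compound treatment at 39C of H1299-neo or H1299-p53A138V cells; titration up to 46 uM; normalized to DMSO and 100 uM tamoxifen; Hill-fit AC50.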
CLK4 inh: CLK4 kinase inhibition, SAR round 2; shares compounds with NTMT1 inh; recombinant Clk4, Kinase-Glo ATP luminescence, 4.5 h; Potency, µM (top dose mostly 76.9 µM), actives largely listed as inhibitors; actives 90% (n = 90)
Sfp qHTS opt: inhibitors of Bacillus subtilis Sfp PPTase, optimization followup; actives 78% (n = 230); Potency, µM (doses to about 114 µM), usual class: inhibitors; purified Sfp PPTase enzyme activity, qHTS; AID 540350; shares compounds with NTMT1 inh
HM489 growth: Sfp PPTase inhibitors: growth inhibition of B. subtilis HM489 | shares compounds with NTMT1 inh | AID 540353 | Potency, µM (top dose mostly 114 µM), actives largely listed as inhibitors | B. subtilis HM489 (acpS-) growth, BacTiter-Glo, 5 h | actives 50% (n = 220)
Sfp gel opt: inhibitors of Bacillus subtilis Sfp PPTase, gel-based followup; shares compounds with NTMT1 inh; purified Sfp PPTase, gel-based product detection; Potency, µM (titrated, usually from 250 µM), usual class: inhibitors; actives 54% (n = 220); AID 540355
Sfp SAR2: inhibitors of Bacillus subtilis Sfp PPTase, SAR round 2; shares compounds with NTMT1 inh; purified Sfp enzyme, PPTase activity, qHTS; actives 87% (n = 230); Potency, µM (titrated, usually from 57.1 µM), hits mostly inhibitors
HSD17B4 inh: counter-screen for HPGD inhibitors: human HSD17B4 inhibition; purified HSD17B4, estradiol/NAD+, NADH fluorescence; Potency, µM (doses to about 57.1 µM), usual class: inhibitors; shares compounds with NTMT1 inh; actives 10% (n = 230)
ALDH1A1 counter: ALDH1A1 (human) inhibition, HPGD counter-screen; shares compounds with NTMT1 inh; recombinant ALDH1A1, NADH fluorescence, propionaldehyde/NAD+; Potency, µM (series often up to 57.1 µM), actives largely listed as inhibitors; actives 93% (n = 230); AID 743195
Target sequence (P00352 whole entry, looked up): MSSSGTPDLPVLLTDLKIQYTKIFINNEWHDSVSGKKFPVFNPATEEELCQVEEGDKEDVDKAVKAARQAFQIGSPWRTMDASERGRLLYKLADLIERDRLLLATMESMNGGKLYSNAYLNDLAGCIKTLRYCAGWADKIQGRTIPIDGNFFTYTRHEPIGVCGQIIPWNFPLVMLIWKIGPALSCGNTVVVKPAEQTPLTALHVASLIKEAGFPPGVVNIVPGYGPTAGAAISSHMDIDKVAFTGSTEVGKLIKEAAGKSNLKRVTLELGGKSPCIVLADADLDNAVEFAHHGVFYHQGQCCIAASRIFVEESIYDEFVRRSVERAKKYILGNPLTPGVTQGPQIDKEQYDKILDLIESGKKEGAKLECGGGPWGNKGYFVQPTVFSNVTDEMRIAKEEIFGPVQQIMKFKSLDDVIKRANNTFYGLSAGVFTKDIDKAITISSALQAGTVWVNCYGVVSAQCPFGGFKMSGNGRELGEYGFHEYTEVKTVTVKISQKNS
NNMT inh: counter-screen for NTMT1 inhibitors: human NNMT inhibition | shares compounds with NTMT1 inh | NNMT MTase-Glo luminescence, SAH detection | Potency, µM (top dose mostly 57.1 µM), usual class: inhibitors | actives 10% (n = 120)
Hits are given with their value; [ ] = remark or other dose. Unless noted, the call rests on the fitted dose curve; in most records, active means well fitted curve in the direction sought with a large enough effect; inconclusive means small, poorly fitted or top-dose-only effect, or another doubt; inactive means no such curve, though single readings can be large; an effect the other way counts as inactive or inconclusive.

What do the screens show for `CCCCCCCCCCCCCC[N+](C)(C)C`?
GPR32 ag: inactive; NTMT1 inh: inconclusive; GALC G270D act: inactive

Results for Cc1cc(-n2c(C)nc3ccccc3c2=O)ccc1NC(=O)c1cccc([N+](=O)[O-])c1C ?
GPR32 ag: inactive; SKOV3 invasion: inactive; NTMT1 inh: inactive; p53null 32C kill: inactive; GALC G270D act: inactive; p53null 39C kill: inactive

Results for COc1ccc(-c2cnc(-c3cccc4c3-c3ccccc3C4=O)o2)cc1 ?
NTMT1 inh: inactive

Results for COc1cc(N2CCC(N3CCN(C)CC3)CC2)ccc1Nc1ncc(Cl)c(-c2c[nH]c3ccccc23)n1 ?
NTMT1 inh: 20µM; NNMT inh: inconclusive

What do the screens show for `CCN1CCC(N(Cc2ccc3c(c2)OCO3)C(=O)Nc2cc(F)ccc2F)CC1`?
GPR32 ag: inactive; SKOV3 invasion: inactive; NTMT1 inh: inactive; p53null 32C kill: inactive; GALC G270D act: inactive; p53null 39C kill: inactive

Results for Cc1ccc(C)c(NC(=S)N2CCCCCC2)c1 ?
p53null 32C kill: inactive; p53null 39C kill: inactive

Results for FC(F)(F)c1cccc(N2CCN(C(=S)Nc3cccnc3)CC2)c1 ?
NTMT1 inh: inconclusive; Sfp qHTS opt: inconclusive; HM489 growth: inconclusive; Sfp gel opt: inactive; Sfp SAR2: 41µM; HSD17B4 inh: inactive; ALDH1A1 counter: 11µM

How did Cc1cc(Nc2nc(NC(C)c3ccc(F)cc3)c(C#N)cc2F)n[nH]1 (stereo unspecified) do in these assays?
NTMT1 inh: inactive

How did COc1ccc(-n2c(=O)[nH]c3cc(C(=O)NCc4ccc(Cl)cc4)sc3c2=O)nc1OC do in these assays?
NTMT1 inh: inactive

Results for CN1CCN(CCCN2c3ccccc3Sc3ccc(Cl)cc32)CC1 ?
GPR32 ag: inactive; SKOV3 invasion: inactive; NTMT1 inh: inconclusive; GALC G270D act: inactive

Results for O=C(O)C1=CC(=C(c2ccc(O)c(C(=O)O)c2)c2ccc(O)c(C(=O)O)c2)C=CC1=O ?
GPR32 ag: inactive

How did CCNC(=O)c1ccc2c(c1)nc1n2CCCCC1 do in these assays?
GPR32 ag: inactive; SKOV3 invasion: inactive; NTMT1 inh: inconclusive; p53null 32C kill: inconclusive; GALC G270D act: inactive; p53null 39C kill: inconclusive

How did Cc1ccnc(NC(=O)N2CCN(c3cccc(C(F)(F)F)c3)CC2)c1 do in these assays?
NTMT1 inh: inactive; Sfp qHTS opt: inactive; HM489 growth: inconclusive; Sfp gel opt: inactive; Sfp SAR2: inactive; HSD17B4 inh: inactive; ALDH1A1 counter: 11µM

What do the screens show for `COc1cc(CNCCSc2nnnn2C)ccc1OCc1ccc(C)cc1`?
GPR32 ag: inactive; SKOV3 invasion: inactive; NTMT1 inh: inactive; p53null 32C kill: inactive; GALC G270D act: inactive; p53null 39C kill: inactive

What do the screens show for `CC(=O)c1ccc(NS(=O)(=O)c2ccc3[nH]c4c(c3c2)CCCC4)cc1`?
GPR32 ag: inactive; SKOV3 invasion: inactive; NTMT1 inh: inactive; p53null 32C kill: inactive; GALC G270D act: inactive; p53null 39C kill: inactive

How did Cc1ccnc(NC(=S)N2CCN(c3ccc(Cl)cc3Cl)CC2)c1 do in these assays?
NTMT1 inh: inconclusive; Sfp qHTS opt: 1.9µM; HM489 growth: 8.3µM; Sfp gel opt: 13µM; Sfp SAR2: 0.73µM; HSD17B4 inh: inactive; ALDH1A1 counter: 5.4µM

How did Cc1ccnc(NC(=S)NC2CN(c3cccc(C(F)(F)F)c3)C2)c1 do in these assays?
NTMT1 inh: inactive; Sfp qHTS opt: inconclusive; HM489 growth: 37µM; Sfp gel opt: inactive; Sfp SAR2: inconclusive; HSD17B4 inh: inactive; ALDH1A1 counter: inactive

Results for CC(C)(O)C1CC=C(C(=O)OCC2OC(Oc3c(O)cc(C(=O)O)cc3O)C(O)C(O)C2O)CC1 (stereo unspecified) ?
NTMT1 inh: inactive

Results for Nc1nc(OCc2cc(Br)cs2)c2[nH]cnc2n1 ?
NTMT1 inh: inactive

What do the screens show for `COc1ccc(NC(=S)N2CCN(c3cccc(C(F)(F)F)c3)CC2)nc1`?
NTMT1 inh: inconclusive; Sfp qHTS opt: inconclusive; HM489 growth: inactive; Sfp gel opt: inactive; Sfp SAR2: inconclusive; HSD17B4 inh: inactive; ALDH1A1 counter: 3.4µM

How did S=C(Nc1cc(Cl)ccn1)N1CCN(c2ccc3ccccc3n2)CC1 do in these assays?
NTMT1 inh: inconclusive; Sfp qHTS opt: inconclusive; HM489 growth: 26µM; Sfp gel opt: inconclusive; Sfp SAR2: 7.2µM; HSD17B4 inh: inactive; ALDH1A1 counter: inactive

Results for COc1cc(N2CCN(C(C)=O)CC2)ccc1Nc1ncc(Cl)c(Nc2ccc(N3CCN(C(C)=O)CC3)cc2OC)n1 ?
NTMT1 inh: 20µM; NNMT inh: inconclusive

How did CS(=O)(=O)CCNCc1ccc(-c2ccc3ncnc(Nc4ccc(OCc5cccc(F)c5)c(Cl)c4)c3c2)o1 do in these assays?
GPR32 ag: inactive; SKOV3 invasion: inactive; NTMT1 inh: inactive; GALC G270D act: inactive; CLK4 inh: inactive

Results for Cc1ccnc(CC(=S)N2CCN(c3cccc(C(F)(F)F)c3)CC2)c1 ?
NTMT1 inh: inactive; Sfp qHTS opt: 24µM; HM489 growth: inconclusive; Sfp gel opt: 10µM; Sfp SAR2: inconclusive; HSD17B4 inh: inconclusive; ALDH1A1 counter: 9.6µM
